RORgamma inh = inhibitors of mouse ROR gamma transcriptional activity; P51450; Drosophila S2 Gal4-RORgamma UAS-luciferase reporter, 20 h; Potency, µM (highest dose often 53.6 µM), hits mostly inhibitors; actives 5.4% (n = 310,000); note: nearly all actives have a fitted effect of over 60% in size
Target sequence (P51450 whole entry, looked up, the tested form may be a part): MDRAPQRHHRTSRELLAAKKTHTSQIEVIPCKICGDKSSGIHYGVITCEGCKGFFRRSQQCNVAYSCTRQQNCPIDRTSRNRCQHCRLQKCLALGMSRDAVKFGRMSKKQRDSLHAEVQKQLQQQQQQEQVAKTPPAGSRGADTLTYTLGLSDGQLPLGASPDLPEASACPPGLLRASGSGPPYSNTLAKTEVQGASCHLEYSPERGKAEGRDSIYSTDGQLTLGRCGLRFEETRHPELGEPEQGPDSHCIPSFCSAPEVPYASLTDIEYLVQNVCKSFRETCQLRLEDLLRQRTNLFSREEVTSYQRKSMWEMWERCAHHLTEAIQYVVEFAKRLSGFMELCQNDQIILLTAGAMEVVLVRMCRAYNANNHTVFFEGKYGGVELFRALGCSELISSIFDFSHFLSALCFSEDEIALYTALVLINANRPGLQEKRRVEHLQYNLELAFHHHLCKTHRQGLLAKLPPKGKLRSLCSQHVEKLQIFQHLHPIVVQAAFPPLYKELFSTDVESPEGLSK
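Luminescence from a UAS-regulated Photinus luciferase reporter in stably transfected Drosophila Schneider cells is measured; decreased signal marks ROR gamma inhibition. Fusion expression is induced by 700 uM copper sulfate for 20 hr.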
MCF10A rerep = induces DNA re-replication in MCF 10a normal breast cells; actives 2.9% (n = 350,000); Potency, µM (top dose mostly 46.1 µM), most hits filed as activators; AID 624296; MCF 10A DNA re-replication, Hoechst nuclear intensity, 48 h; note: nearly all actives have a fitted effect of over 50% in size
Gal4-VP16 FLuc = inhibits Gal4-VP16 luciferase reporter, ROR gamma counter-screen; Drosophila S2 Gal4-VP16 UAS-luciferase, luminescence, 20 h; Potency, µM (series often up to 53.6 µM), most hits filed as inhibitors; actives 3.5% (n = 310,000);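 note: Gal4-VP16 expression switched on by copper sulfate through the metallothionein promoter; nearly all actives have a fitted effect of over 50% in size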
KB-V1 cytotox = kills drug-selected multidrug resistant KB-V1 cells. KB-V1 MDR cells viability, CellTiter-Glo, 72 h. Potency, µM (series often up to 46.1 µM), most hits filed as cytotoxic. actives 3.4% (n = 400,000); note: nearly all actives have a fitted effect of over 60% in size
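In this primary screen, KB-V1 cells overexpressing P-gp are incubated with library compounds (lowest to highest concentration) for 72 h at 37 degrees C before a luminescent ATP viability read.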
KB-3-1 cytotox = KB-3-1 parental cell cytotoxicity | KB-3-1 viability, CellTiter-Glo ATP luminescence, 72 h | Potency, µM (top dose mostly 46.1 µM), usual class: cytotoxic | actives 1.4% (n = 400,000) | AID 1347075; note: nearly all actives have a fitted effect of over 60% in size
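KB-3-1 cells, DMEM (no phenol red) + 10% FBS; compound by pin transfer, 72 h, 37 °C. Readout: CellTiter-Glo luminescence after 10 min. Data normalized, curve-fitted.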
SW480 rerep = inducers of DNA re-replication in SW480 colon cancer cells; AID 624297; Potency, µM (highest dose often 46.1 µM), hits mostly activators; actives 1.8% (n = 340,000); SW480 DNA re-replication, Hoechst DNA content imaging, 48 h; note: nearly all actives have a fitted effect of over 55% in size
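First, 250 cells per well were seeded. Next, compound or vehicle (23 nL) was pinned in, plates sat 48 hr at 37 C. Finally Hoechst was added for 40 min before fluorescence scanning.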
A number is an active result; – = inactive; ? = inconclusive; · = not tested or not shown; [ ] = another dose, or the depositor's remark. Hits are enriched below; roughly 10% of the tested compounds scored in any of these assays. Calls come from the whole dose curve; as a rule, active = well fitted curve in the direction sought with a large enough effect; inconclusive = small, poorly fitted or top-dose-only effect, or another doubt; inactive = no such curve, though single readings can be large; an effect the other way counts as inactive or inconclusive.

SMILES | RORgamma inh | MCF10A rerep | Gal4-VP16 FLuc | KB-V1 cytotox | KB-3-1 cytotox | SW480 rerep
CC[C@H](C)C(C(=O)N1CCN(C(=O)OC(C)(C)C)CC1)n1cc(C(CC(C)C)NC(=O)OC(C)(C)C)nn1 (stereo partly drawn) | – | – | – | – | – | –
O=C(N/N=C/c1ccc(Br)s1)c1ccccn1 | ? | – | 3.98µM | – | – | –
NC(=O)c1nn(Cc2ccccc2)c(=O)c2ccccc12 | – | – | – | ? | – | –
Cc1ccc(Cl)cc1NC(c1ccc(F)cc1)c1nnc(-c2ccccc2)o1 (stereo not drawn) | · | · | · | – | ? | ·
Cc1cc(C(C)C)n2c(nc3ccccc32)c1C#N | – | · | – | · | · | ·
O=C1c2cccc3cccc(c23)C(=O)N1CC1CCN(S(=O)(=O)c2ccc(F)cc2)CC1 | – | – | – | 9.2µM | – | –
O=C(Nc1nnc(C2=COCCO2)o1)c1ccc([N+](=O)[O-])cc1 | 1.1µM | – | 0.89µM | ? | – | –
COc1ccc(NS(=O)(=O)c2ccc3c(c2)n(C)c(=O)n3C)cc1 | – | 5.8µM | – | – | – | –
Cn1cnc(S(=O)(=O)N2CCCCC2c2cc(C(=O)Nc3cccc4c3CCCC4)no2)c1 (stereo not drawn) | · | · | · | – | – | ·
C[C@@H](NC(=O)c1nc[nH]c1C(=O)NCC(=O)OC(C)(C)C)c1ccccc1 | 10µM | – | ? | – | – | –
COC(=O)c1ccc(NC(=S)NC(=O)c2cc(-c3ccccc3)nc3ccccc23)cc1 | 0.447µM | – | 2µM | – | – | –
O=C(O)c1ccc(Nc2c3ccccc3nc3ccccc23)cc1 | ? | 21µM | 20µM | – | – | ?
C=CCN(CC=C)c1ccc(N2C(=O)C3CCCCC3C2=O)cc1[N+](=O)[O-] (stereo not drawn) | – | – | 22µM | – | – | –
COc1ccc(OC)c(CNC(=O)Cn2ncc3c([nH]c4ccc(C)cc43)c2=O)c1 | · | · | · | – | – | ·
Oc1c(Br)cc(/C=N/Nc2nncc3ccccc23)cc1Br | – | 21µM | – | – | – | –
CCn1nc(C)c([N+](=O)[O-])c1C(=O)NNC(=O)c1ccc(Cl)cc1 | – | ? | – | – | – | –[9.22 µM]
Cc1oc2cc3oc(=O)c(CCC(=O)NCc4ccccn4)c(C)c3cc2c1C | 6.31µM | – | ? | – | – | –
COc1ccc(Cc2noc(CN3CCN(c4ccc(Cl)cn4)CC3)n2)cc1OC | – | – | – | 3.3µM | ? | –
COc1ccccc1-c1nn2c(-c3ccc(C(C)(C)C)cc3)nnc2s1 | –[10 µM] | · | – | · | · | ·
COc1cc(OC)c(C=NNC(=S)NC23CC4CC(CC(C4)C2)C3)c(OC)c1 | · | ? | · | 5.2µM | – | ?
COc1ccc(-n2c(SCC(=O)NC3CCCCC3)nc3ccsc3c2=O)cc1 | – | – | – | 2.1µM | – | –
Cc1cc(C)nc(NC2=NCC(=O)N2c2cccc(Cl)c2)n1 | – | – | – | 21µM | – | –
CN(Cc1cnc2nc(N)nc(N)c2n1)c1ccc(C(=O)NC(CCC(=O)O)C(=O)O)cc1C(F)(F)F (stereo not drawn) | · | – | · | ? | 0.013µM | –
COc1cc2nc(=S)n3[nH]c(CCn4nc(C)cc4C)nc3c2cc1OC | 0.0562µM | – | 0.0891µM | ? | ? | 13µM
O=Cc1ccc2[nH]ccc2c1 | · | · | · | – | – | ·
SMILES | RORgamma inh | MCF10A rerep | Gal4-VP16 FLuc | KB-V1 cytotox | KB-3-1 cytotox | SW480 rerep
Cc1ccc(-n2c(SCC(=O)O)nc3sc4c(c3c2=O)CCCC4)cc1 | – | – | – | – | – | –
COc1cc(NC(=O)CC(C)S(=O)(=O)c2ccc3c(c2)CCN3C(C)=O)cc(OC)c1OC (stereo not drawn) | · | · | · | ? | – | ·
CCOC(=O)c1c(NC(=O)CSc2cn(CCNC(=O)c3c(F)cccc3F)c3ccccc23)sc2c1CCC2 | · | · | · | – | – | ·
CCN1CCN(c2cc(C)c3cc(NC(=S)N4CCN(c5ccccc5)CC4)ccc3n2)CC1 | ? | 21µM | –[10 µM] | – | – | 18µM
CN(Cc1ccccc1)S(=O)(=O)c1ccc(NC(=S)NC(=O)C(C)(C)C)cc1 | 13µM | – | ? | – | – | –
CCOC(=O)N1CCC(NC(=O)c2cnn(-c3cccc(F)c3)c2-n2cccc2)CC1 | · | · | · | – | – | ·
C/C(=N\NC(N)=O)c1cc(Cl)cc(Cl)c1O | 0.891µM | – | 10µM | – | – | ?
O=C(Cn1c2ncccc2c(=O)n1-c1ccccc1)Nc1cccc(C(F)(F)F)c1 | · | · | · | – | – | ·
CN(c1ccc(C(=O)N2CCCCCC2)cc1)S(=O)(=O)c1ccc(Cl)cc1 | ? | – | ? | 23µM | – | –
O=C(C[n+]1ccccc1Br)c1ccc(F)cc1 | · | · | · | – | – | ·
c1nc(N2CCN(Cc3ccc4c(c3)OCO4)CC2)c2[nH]cnc2n1 | – | – | – | – | – | –
O=C(COc1ccccc1-c1ccccc1)N/N=C/c1cccc2ccccc12 | – | 0.46µM | – | 0.92µM | 1.3µM | ?
COc1ccc(N2CCc3c(C)nc4c(OC)cc(OC)cc4c32)c(OC)c1 | – | 25.9µM | – | ? | ? | ?
CCOc1ccc2nc(NC(=O)COC)sc2c1 | – | – | ? | – | – | –
COc1ccc(C(=O)C[n+]2ccc(Cl)c3ccc(Cl)cc32)cc1 | · | · | · | – | – | ·
